Data on 39 compounds can be found in PubChem BioAssay (NCI).

Compounds without any hit were thinned out: in the full panel of roughly 83,000, 20% have a hit.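 Negative percent growth values reflect cell death: -40 means 40% of the cells present at the start died, and -100 means all died.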 Values without a mark were called inactive. Activity calls are given as the source filed them. The calls were made as follows: active = growth percent below 10; inactive = the rest.

The test has as its system HL-60(TB) leukemia. Put plainly: NCI-60 one-dose screen, 48 h (100 = growth as untreated, 0 = no growth, -100 = all killed). The conditions noted are these: 10 µM unless noted.
As for `Cc1ccc2c(c1)Oc1nc(N)c(C#N)c(N)c1C2Sc1ccc(F)cc1` (centres undefined), the growth was -51.7% (active). As for `Cc1ncn(-c2ccc(/C=N/Nc3ccnc4cc(Cl)ccc34)cc2)c1C`, the figure is -40.4% (active); as for `CCCC[n+]1ccc(SCC(=O)n2ccc3ccccc32)c2ccccc21`, 86.8%; as for `CC1=C(C)C(=O)C(Nc2ccccc2)=C(Cl)C1=O`, 45.6%. The result for `CCCn1cnc2c(c1=N)C(c1ccc(F)cc1)c1sc3c(C)cccc3c1O2` (centres undefined) reads -30.2% (active); that for `COc1ccc(Oc2ccc(C3CC(c4cc(OC)c(OC)c(OC)c4)=NN3C(C)=O)cc2)cc1` (centres undefined), -14.9% (active); that for `COc1ccc(/C=N/NC2=NC3C(S2)N(C)C(=O)N3C)cc1` (centres undefined), -28.8% (active). For the compound `CCCCCc1ccc(S(=O)(=O)Nc2cccc(-c3csc(NC(=O)CCCCCN4CCN(C)CC4)n3)c2)cc1`, the growth was -41.5% (active). The result for `Cc1ccc(-c2nnc(SCc3ccc(O)c4ncccc34)n2-c2ccccc2)cc1` reads 0.292% (active); that for `CN1CCc2c(sc3ncnc(N/N=C/c4ccc(Cl)c(Cl)c4)c23)C1`, -58.2% (active). With `COc1ccc(-c2nn(-c3ccccc3)cc2/C=C/C(=O)c2ccc(NC(=O)CCCCCCC(=O)NO)cc2)cc1`, the growth is 116%. The result for `Nc1nc(N)c2c(n1)NC(c1ccc(F)cc1)CC(c1ccc(Nc3nc(NCCO)nc(Nc4ccc(Cl)cc4)n3)cc1)=N2` (centres undefined) reads -11.4% (active).

As for `O=C1c2ccccc2C23C(=C(c4cncnc4)c4ccccc42)CCCN13` (centres undefined), the growth was 112%. For the compound `COC[C@@]1(C)CC[C@]2(C)CC[C@]3(C)C(=CC[C@@H]4[C@@]5(C)CCCNC(C)(C)[C@@H]5CC[C@]43C)C2C1` (some centres undefined), the growth was 48.3%.

For `COc1cc(-c2nc3sccn3c2-c2ccnc(S(C)(=O)=O)n2)ccc1F`, the growth was 93.9%. Take `CC(=O)c1nnn(-c2c(C(=O)n3nc(C)cc3C)sc(=S)n2-c2ccccc2)c1C`: the growth was 110%. As for `Cn1ccnc1C(=O)/C=C/c1ccc(CNC(=O)c2ccc(S(F)(F)(F)(F)F)cc2)cc1`, the figure is -4.98% (active).

Consider `CC(C)=CCC[C@](C)(O)[C@H]1CC[C@]2(C)[C@@H]1CC[C@@H]1[C@@]3(C)CC[C@H](N)C(C)(C)[C@@H]3CC[C@]12C`, for which the growth is -24.1% (active).

As to `COc1ccc(NC(=O)[C@H](C)NC(=O)OC(C)(C)C)cc1C(=O)Nc1cccc(-c2cc(=O)c3c(OC)c(OC)c(OC)cc3o2)c1`, the growth is 2.88% (active).

`O=C(O)c1ccc(-n2c(=O)n(-c3cccc(C(F)(F)F)c3)c(=O)c3cc(-c4ccc(F)cc4F)ccc32)cc1`: the growth is -41.4% (active). The result for `COc1ccc2c(c1)c(-c1nnc(N)nc1-c1cn(C)c3ccccc13)cn2C` reads 72.6%. The result for `COCCNc1ccc2ncc(C#Cc3cncc(C(=O)Nc4ccc(CN5CCN(C)CC5)c(C(F)(F)F)c4)c3)n2n1` reads 0.694% (active).

In the case of `CNC(=O)c1cc(Oc2ccc3nc(NC(=O)c4cccc(C(F)(F)F)c4)sc3c2)ccn1`, the growth is 143%. With `O=C(c1ccc(Cl)cc1)C1[C@H](c2ccc(Cl)cc2)[C@@H](c2ccccc2)NC12C(=O)Nc1ccc(Br)cc12` (some centres undefined), the growth was 22.3%. As for `O=C(CCCCCCN1CC(=O)N2[C@@H](c3cccc(Br)c3)c3[nH]c4ccccc4c3C[C@H]2C1=O)NO`, the figure is 6.52% (active). The result for `O=C(O)c1cn(C2CC2)c2cc(N3CCN(C(=O)CN4C(=O)CSC4=O)CC3)c(F)cc2c1=O` reads 135%; that for `COc1cc(Cn2cc3c(c2)-c2onc(CN4CCCC4)c2CC3)cc(OC)c1OC`, 99%.

Turning to `CN(Cc1ccccc1)S(=O)(=O)/N=C1\NC(=O)NC1=C(Cl)Cl`, the growth was -29.8% (active).

With `COc1ccc(N2C(=O)c3cc(OC)c(OC)cc3NC2SCc2ccccc2)cc1` (centres undefined), the growth was 110%. For `Cc1ccc(-n2c(/C=C3\C(=O)Nc4ccccc43)ccc2CO)cc1`, the growth was 25.4%. Take `C#CCOc1ccc(C(Nc2cc(Cl)ccc2Cl)c2nnnn2C2CCCCC2)cc1` (centres undefined): the growth was 88.4%. As for `C#Cc1nc(/C=C/C(=O)c2nccn2C)cs1`, the figure is -40.3% (active); as for `C#Cc1nc(C2=C(C)/C(=N/OCc3ccccc3)CC2)cs1`, -54.1% (active); as for `CS(=O)(=O)Nc1cc(-c2ccc3ncc(C#N)c(NCc4cccc(F)c4)c3c2)cnc1Cl`, 4.11% (active). In the case of `CCCNNC(=O)c1ccc(-c2ccc(NC(=O)CCCCCCC(=O)N[C@H](C(=O)N3C[C@H](O)C[C@H]3C(=O)N[C@@H](C)c3ccc(-c4scnc4C)cc3)C(C)(C)C)cc2)cc1`, the growth was 18.1%. As for `COC(=O)C1CN(S(=O)(=O)/N=C2\NC(=O)NC2=C(Cl)Cl)C1`, the figure is 101%; as for `C=CCn1c(SCC(=O)Nc2ccc(C(=O)/C=C/c3ccc(Cl)cc3)cc2)nnc1-c1c[nH]c2ccccc12`, 87.5%; as for `Brc1ccc2[nH]cc(-c3nn4cc(-c5nccs5)nc4s3)c2c1`, 59.1%. The result for `Cc1nn(-c2ccccc2)c2nc(CCl)[nH]c(=O)c12` reads 33.1%.
